The whole screen tested about 31,000 sequences, of which about 1,400 (4.5%) were called active. The sample as a whole holds a higher share of actives than the screen did. Values without a mark were called inactive.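 The calls were made as follows: active = median seed-adjusted z-score above 1 or below -1; inactive = the rest.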

The experiment in a line: Novel Modifiers of Survival Motor Neuron (SMN) Protein: Gene Identification via Genome-wide siRNA Screen.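 Also: luminescence tracks full-length SMN protein made from the SMN2 reporter.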 The note with it: HEK293T SMN2-luciferase reporter, siRNA knockdown, 72 h; actives lie on both sides. In a few lines: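 HEK293T cells stably carrying an SMN2 promoter/splicing cassette–luciferase reporter were reverse-transfected with 1 pmol siRNA per well (druggable-genome library, 3 siRNAs per gene) and grown 72 h at 37 °C. Luminescence, normalized to negative-control siRNA and log10-transformed, was scored as MAD.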
Background: Reporter assays use an easily measured gene product as a stand-in for the process of interest.
CAUUAGUACUUCGAUCUAUTT against PHCA: the median seed-adjusted z-score is 0.0568.
For the sequence GGCCGUGUACUGUAUCAUUTT against NUP93, the median seed-adjusted z-score is 1.01 (active).
As for GCUUUCGUCAAGUCAAAGATT against TIRAP, the median seed-adjusted z-score was -0.431.
The figure for CGCUCUCUUCACUUACGAATT against MYO10 is 0.8.
The figure for CCUUCUCAAUGGAUUCCAATT against VN1R1 is 0.531.
For CACAGGUAAUCAUACCCUATT against NDUFA9 the value was -0.325.
Consider CAACUAGUGGAGAAGAUCATT against FAM63B, for which the median seed-adjusted z-score is 0.111.
On to CGAAGGAUAUCUAUCAUCATT against NXF1, for which the median seed-adjusted z-score was -4.46 (active).
The figure for GCAUGGAAGUGUACGAGUATT against THBS3 is 0.429.
The figure for CGGAGUCUGCGCUUCGUUATT against ACP2 is -0.00569.
The figure for CCAUGUCAGUCCUAGGAAATT against ATRIP is 0.353; for CACCAGGUCUGGAUAUUGATT against SF3A1 it is -1.09 (active).
Consider GGAAACUUCUCACCUAUGATT against MAGED1, for which the median seed-adjusted z-score is 0.524.
Turning to CCCUUACCUUAAUCGACGATT against CRB1, the median seed-adjusted z-score was 0.
For AGAAUGUCUUGAUUGUGGATT against HPRT1 the value was -0.0463.
Turning to GAAUCCUGAUGGGUAUGAATT against CPD, the median seed-adjusted z-score was -0.198.
The figure for CCAGCAAACUCAACCAACATT against KCNJ6 is -1.6 (active); for CGACAAUGCGGUCAACCUUTT against CD28 it is -0.993.
For GCUCAUCGUGGGUCUCCUATT against POR the value was 0.189; for CGUAUAGUCAAAGCUCAAATT against ZNF24, 0.388.
With GAAAAUCACCAAAACAUACTT against WHSC1, the median seed-adjusted z-score was 1.17 (active).
For GAACAUUGGUGACUAUAUUTT against GRIP2 the value was -0.0256; for GGCCUUCGGCUAAAAGAGATT against KIF22, 0.283; for CCGGAGAUGGAUGAAUCUATT against ICAM5, -1 (active).
For GAGAAGAACUCGUACCUCUTT against ZNF783 the value was 0.284.
The figure for GCGUAAUUUGGACCUCUUUTT against ZDHHC21 is 0.216; for CCAUGUUAGAAGCCCGGAATT against ZNF385D it is -0.338; for CAGUAUACCAUCUAACAGATT against CNTN1 it is -0.796.
As for GUAUGGUCGGUUUACAAUATT against YES1, the median seed-adjusted z-score was -0.508.
For GGCUUCAUAUCUAGACUAATT against APOBEC3A the value was 0.467; for CAAGAAUGACUGUGAUGAATT against PLA2G12A, 0.139.
Turning to GCACUAAGAGUGACGUGUATT against PSKH1, the median seed-adjusted z-score is -2.03 (active).
For CAAUCUAUUAAGAAAUGUUTT against RPE the value was 0.616; for GGGCCGCUUUAGAAAGGUATT against SNX1, 0.0261.
For GGAUAAUGAGUCGGAAGUATT against CNTN4, the median seed-adjusted z-score is -0.407.
For CGAGAGGUGUAUCAAUAUATT against LIN7A the value was -1.39 (active); for AAACAUUAUUUACCAUUCATT against ZNF439, -0.26; for AUACAGAUGAUAAACCAUUTT against ZBTB34, 0.0298.
GCAUUAGGUUCACUAAAUATT against GPR160: the median seed-adjusted z-score is -0.278.
The figure for GGUCAGAGACCAUCCAGAATT against GFRA4 is -1.59 (active); for CUUCCACCCGAGUACCUUUTT against HDAC10 it is -0.165.
The figure for CAAAGUAUCUGGAGAACCATT against KIF2C is 0.0122; for GCACAUAAGGAGGCGAUUATT against WDR33 it is 3.27 (active); for AGACCUUCGUGGAAAAAUATT against CDC37 it is 0.
The figure for CCAACGACCUGGUUAUGAATT against FBP1 is -0.221; for GCAACAGCUCAAAAACGAATT against UAP1 it is 0.0411.
CACCAGCUAUGAACGAGAATT against THOC2: the median seed-adjusted z-score is -1.22 (active).
As to CUUUAACUGGGAUCACUGUTT against FOLR3, the median seed-adjusted z-score is 0.
The figure for CCACUCCAUUGAAGAUGUATT against SREBF1 is -0.0469.
As to GUACGUUGUAUGUUAAACATT against SLC12A2, the median seed-adjusted z-score was -0.4.
For GGAUUCUCAGUUACACUUATT against SLC25A3 the value was -0.495; for GGUCUAGCCUUGAUCAGAATT against SHROOM3, 0.779; for GGAUGAGAAGGAUAAUGAUTT against IRF6, -1.79 (active).
The figure for CCUGAUGUCUUAUCUCAGATT against ZNF398 is 0.119; for GCCUACAUGUUUCUGCUGATT against RHO it is -0.267; for GCAUGACCGCUUAUCCCAATT against SLC6A5 it is -0.204.
For the sequence CUGCAGUUCUUAAUACGAATT against PSMD1, the median seed-adjusted z-score is -1.61 (active).
GGAAAUUGACUUUCUAAAATT against KRT84: the median seed-adjusted z-score was -0.645.
With CCAGUCACUGCAUAACAUUTT against PSMD9, the median seed-adjusted z-score is 0.266.
For GAAGAACCCUGGUCUUUCATT against CARD14 the value was -0.104.
The figure for GCAGCGUAGUUUUUGCGGATT against DOCK2 is 0.151.
Consider GUCACUAGCUUAUCUUGAATT against VEGFA, for which the median seed-adjusted z-score was 0.495.
For CUCUGAACCAAAUCGUUUATT against DPP8 the value was -0.0209.
The figure for GAAUGUCCCUGCUCCACAATT against SNAI1 is 0.0196; for AGCUGAAAAUUGAGAACAATT against TBX4 it is 0.968; for GGAAGGACUGCGAACCUUATT against POLM it is -1.55 (active).
Turning to GAACUUUUGGGACCAAAUATT against NME5, the median seed-adjusted z-score is 0.393.
The figure for GUAUGACCUAAAAACCGAATT against MTRR is -0.381; for GCAGAAAAGAACAACUUGUTT against RAB11B it is -0.857; for ACUUAGCACUUUAUAUUUATT against DUSP2 it is 0.576.
For GGCCUUACCCUAAAUCGAATT against RARB the value was 0.409; for GGAUUCAUCCUUACCCUCATT against PPP2R4, 0.318.
For GCAUCGACGUGAUCACCAUTT against GPR26 the value was -1.33 (active).
With CCAUGCCCUAUGUUAAGAATT against RRM2B, the median seed-adjusted z-score is -0.128.
For CCACCUUCAAUAUCGAGUUTT against DRD3 the value was 0.0447.
For GGAUCAUGACCUAUGCUAATT against AKAP3 the value was 0.0138; for GGUCCUCAUUGAAAACGAATT against BTBD11, -0.00434; for CCAUAAUGAUAGAGUUUAATT against SLC24A4, 0.0358.
On to GAACUUCUACUUUAACAAATT against HS3ST1, for which the median seed-adjusted z-score is 1.21 (active).
For CAAUACGAUUGGGACAUUATT against UXS1 the value was 0.25.
The figure for CCAGAGUCCUGUUCGAUUUTT against USP30 is -0.646; for GAAUUCAGAUGCGAGUAAATT against RFX6 it is 0.119.
The figure for GGAUUAAAGAGAAGAUCUATT against ERH is -1.25 (active); for GAAGCGCAGUCACCUGAAATT against PROC it is -0.228; for CCACCGAUGAGAUUACCUUTT against STS it is -0.392.
Take GGACUCAGGUCUCAUGUGATT against KRTAP5-7: the median seed-adjusted z-score is -0.279.
Turning to CCAACUACCUGAACGAUGATT against U2AF2, the median seed-adjusted z-score was 2.14 (active).
For GCAUCCUUGUGUACAUGUGTT against USP41 the value was 0.808; for GCUCUUCGAGAGAACCUGUTT against TUBG1, 0.618.
The figure for GCGUAGUUAUAGAAGUAGATT against RBMX2 is -0.585.
For CUACCAGCCCUACACCAUUTT against CCL1 the value was 0.537; for CACUGACUCGGAAACUGCATT against IGF2BP3, -0.636; for GAAGUUCAUACUAAGCGUATT against TPR, -1.03 (active).
With GAACCAUCUCAAUACUAUUTT against DACH2, the median seed-adjusted z-score is -0.00102.
The figure for GCAGUUGGAGAGAUAAUAATT against VRK1 is -0.148; for CCUCCUCUGCUUAUCGUAUTT against GLT8D1 it is 1.22 (active).
The figure for GAGUCGAGUUUGAUGAAGATT against GSTA4 is -0.848; for GCAAGACCUAAGCAAACUATT against BXDC1 it is 0.173; for AAUUUUCCUGUGAUAGAAATT against PATE1 it is 1.21 (active).
The figure for CUAUGUCGUUGAAAACCAUTT against KCNE1 is -0.347.
GGUCUACGUGAACAACUCUTT against KCNMB4: the median seed-adjusted z-score is 0.
The figure for CGAGUGUCUUCACUACAAATT against IL3RA is -0.951; for CCUCUAACCUUAGAUGAAATT against GTF2E2 it is -1.32 (active); for GGUCUGUACUGGGAUUCAUTT against PKD2L2 it is -0.0723.
For CCCUGUUAGUAACGGCAAATT against OBFC2B the value was -0.061; for GUGUAAGAACUACUACAGATT against HPR, 0.237.
For CAUCAGAUCUUGAUCAGUUTT against NKTR the value was -1.1 (active); for AGUGCAUGGUUGCAGCUGATT against RNF144A, -0.185.

The record behind these values is PubChem BioAssay AID1347426 (Functional Genomics Laboratory (NCATS/FGL), 2020).
